Only a selection was taken, and hits are over-represented in it overall.
Dicer inh: blocks human Dicer maturation of pre-miR-21; cat-ELCCA pre-miR-21 Dicer processing, chemiluminescence; stronger effect = higher value; z-score at 25 µM; 6% of 47,000 active; in the data active = z-score above about 3, passing the limit was not always enough;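 also: plate controls were vehicle for no effect and no enzyme for full effect; higher signal means more uncleaved substrate so more Dicer inhibition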
Target sequence (Q9UPY3 whole entry, looked up): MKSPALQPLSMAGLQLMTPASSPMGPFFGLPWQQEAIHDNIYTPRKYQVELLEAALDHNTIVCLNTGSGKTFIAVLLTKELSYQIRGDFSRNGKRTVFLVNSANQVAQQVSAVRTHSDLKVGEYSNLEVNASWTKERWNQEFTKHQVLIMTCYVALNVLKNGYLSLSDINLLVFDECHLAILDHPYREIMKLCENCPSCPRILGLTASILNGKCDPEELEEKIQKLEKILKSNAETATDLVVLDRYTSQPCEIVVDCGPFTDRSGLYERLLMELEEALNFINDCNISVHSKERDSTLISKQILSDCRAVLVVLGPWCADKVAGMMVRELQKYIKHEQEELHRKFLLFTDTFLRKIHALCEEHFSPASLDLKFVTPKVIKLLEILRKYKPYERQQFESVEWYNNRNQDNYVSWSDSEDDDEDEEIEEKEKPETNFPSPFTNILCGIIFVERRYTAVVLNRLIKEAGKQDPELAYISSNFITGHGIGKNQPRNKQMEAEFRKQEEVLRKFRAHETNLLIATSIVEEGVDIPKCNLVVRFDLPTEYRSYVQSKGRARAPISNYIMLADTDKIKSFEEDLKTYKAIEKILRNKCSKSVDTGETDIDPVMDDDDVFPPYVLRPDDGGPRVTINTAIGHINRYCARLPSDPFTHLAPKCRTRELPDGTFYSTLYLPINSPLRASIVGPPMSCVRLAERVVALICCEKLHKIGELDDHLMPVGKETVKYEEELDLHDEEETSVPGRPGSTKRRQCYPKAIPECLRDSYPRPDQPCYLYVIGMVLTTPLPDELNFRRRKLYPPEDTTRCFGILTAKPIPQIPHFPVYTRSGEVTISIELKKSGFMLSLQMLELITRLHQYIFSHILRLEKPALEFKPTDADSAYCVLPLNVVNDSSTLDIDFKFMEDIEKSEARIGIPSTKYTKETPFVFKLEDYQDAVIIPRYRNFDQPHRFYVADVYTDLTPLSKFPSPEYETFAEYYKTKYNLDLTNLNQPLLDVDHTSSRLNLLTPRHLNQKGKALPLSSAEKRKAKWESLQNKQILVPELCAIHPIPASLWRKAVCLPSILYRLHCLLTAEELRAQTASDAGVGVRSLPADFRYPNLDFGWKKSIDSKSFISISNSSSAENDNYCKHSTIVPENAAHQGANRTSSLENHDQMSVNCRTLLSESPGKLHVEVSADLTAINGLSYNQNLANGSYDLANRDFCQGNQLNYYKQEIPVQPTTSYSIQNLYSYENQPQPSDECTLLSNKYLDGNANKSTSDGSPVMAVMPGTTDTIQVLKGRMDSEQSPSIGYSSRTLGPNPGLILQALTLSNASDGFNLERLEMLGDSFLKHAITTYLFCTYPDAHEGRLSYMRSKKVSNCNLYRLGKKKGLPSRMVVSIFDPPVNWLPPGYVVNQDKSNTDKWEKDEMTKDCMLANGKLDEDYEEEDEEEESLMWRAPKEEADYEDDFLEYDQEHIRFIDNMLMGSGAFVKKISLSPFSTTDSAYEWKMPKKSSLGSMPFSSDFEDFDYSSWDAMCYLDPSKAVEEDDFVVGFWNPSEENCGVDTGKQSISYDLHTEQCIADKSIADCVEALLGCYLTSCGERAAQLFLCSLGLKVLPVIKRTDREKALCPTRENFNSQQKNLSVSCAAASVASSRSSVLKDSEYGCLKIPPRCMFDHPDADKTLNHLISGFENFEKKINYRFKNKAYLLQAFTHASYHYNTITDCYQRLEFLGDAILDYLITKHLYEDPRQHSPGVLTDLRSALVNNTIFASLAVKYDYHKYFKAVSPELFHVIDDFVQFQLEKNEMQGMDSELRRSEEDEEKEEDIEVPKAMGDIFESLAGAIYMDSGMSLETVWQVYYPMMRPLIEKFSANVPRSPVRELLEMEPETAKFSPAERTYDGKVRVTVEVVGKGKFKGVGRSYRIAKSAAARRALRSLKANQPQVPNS
* = called active by the depositor.

SMILES	Dicer inh
CC1CN(c2ccc(Cl)cc2)c2nc3c(c(=O)n(CC(=O)O)c(=O)n3C)n2C1 (stereo unspecified)	-0.03
Cc1cc(OS(=O)(=O)CS(=O)(=O)Oc2cc(C)c(Cl)c(C)c2)cc(C)c1Cl	-0.21
c1cncc(CNCc2ccncc2)c1	2.9
O=S(=O)(c1ccc(Br)cc1)N1CCN(C/C=C/c2ccccc2)CC1	-0.37
CCc1c(C#N)c(SCC(=O)N2CCc3cc(OC)c(OC)cc3C2)nc2c1C(=O)CC(C)(C)C2	-1.1
COc1ccc(C2Oc3c(OC)cccc3C3CC(c4ccccc4O)=NN32)c(OC)c1 (stereo unspecified)	3.7
CCOC(=O)C1=C(C)N=C2SCCC(=O)N2C1/C=C/c1ccccc1 (stereo unspecified)	-0.4
C(=C\c1ccccc1)/CNCc1cccnc1	-0.42
CSCCC1Oc2ccc(Cl)cc2C2CC(c3ccccc3O)=NN12 (stereo unspecified)	-1.1
CCOC(=O)NC(Nc1ccc(F)cc1F)(C(F)(F)F)C(F)(F)F	1.1
Cn1c(=O)c2c(nc(Cl)n2Cc2ccccc2Cl)n(C)c1=O	2.3
Cc1ccc(C(=O)/C=C2\SC(=O)C(=O)N2c2ccccc2)cc1	0.66
O=S(=O)(c1ccc(-c2noc(-c3ccccc3)n2)cc1)N1CCOCC1	3.3*
O=C(Nc1nnc(-c2ccco2)s1)c1ccccc1Br	0.78
COC(=O)c1cnc(S(=O)CC#N)n1C (stereo unspecified)	0.2
O=C(CO/N=C/c1ccc(Cl)cc1Cl)NNC(=S)Nc1cc(Cl)ccc1Cl	5.6*
COC(=O)c1scc(Br)c1OC	2.2
COc1ccc(Br)cc1/C=C/c1[nH]c(=O)[nH]c(=O)c1[N+](=O)[O-]	-0.25
Cc1ccc(C)c(-c2csc(N)n2)c1	3.6*
Fc1ccc(Cc2cn3cc(-c4ccc(F)cc4)nc3s2)cc1	3.9*
CC(C)NC(=S)N1CCCN2C(=O)c3ccccc3C21 (stereo unspecified)	-0.28
COc1ccc(C2=Nc3cccc4cccc(c34)N2)cc1	0.66
CC(=O)OCC1=C(C(=O)O)N2C(=O)[C@@H](NC(=O)Cc3cccs3)[C@H]2SC1	2.6
Cc1noc(C)c1S(=O)(=O)N=S(C)(=O)c1ccc(Cl)cc1 (stereo unspecified)	-1.1
Cc1ccc(-c2nc(N)sc2-c2ccccc2)cc1	3.1*
SMILES	Dicer inh
CCC(=O)Nc1nc(NC(=O)CC)nc(-c2ccccc2C)n1	2.9
Cc1nc(N2CCOCC2)c(C#N)c(C)c1[N+](=O)[O-]	0.54
CC1=C(C(=O)OCCOC(C)C)C(c2cccs2)C2=C(CC(c3cccs3)CC2=O)N1 (stereo unspecified)	4.1*
C=CCSC1=C(C#N)C(c2ccc(Cl)cc2)CC(=O)N1 (stereo unspecified)	1
CC(C)S(=O)(=O)c1csc(NC(=O)N=S(C)(=O)c2ccc(Cl)cc2)c1Cl (stereo unspecified)	-0.93
CC1(C)CC(=O)C2=C(C1)NC(=O)CC2C(=O)Nc1ccc(F)cc1 (stereo unspecified)	-3.3
COCCOC(=O)C1=C(C)NC2=C(C(=O)CC(c3ccccc3Cl)C2)C1c1ccc(C)o1 (stereo unspecified)	-0.93
CC1(C)NC(=O)N(Cc2ccccc2)C1=O	-0.41
C1=Cn2nc(/C=C/c3c[nH]c4ccccc34)nc2-c2ccccc2O1	4.2*
O=c1[nH]c2ccccc2c2oc(-c3ccccc3)nc12	-1.2
Cc1csc(NC(=O)c2ccco2)c1C(=O)c1ccccc1	0.11
COc1ccccc1C1SCCN1S(=O)(=O)c1ccc(F)cc1 (stereo unspecified)	1.8
COC(=O)C1=C(C)O/C(=C2/C=CC=CN2)C(C)=C1	3.1*
CN1C2CCC1CC(NC(=O)CSc1ccc(F)cc1F)C2 (stereo unspecified)	1.6
CCCCCC(C)NC(=O)C1c2ccccc2Oc2ccccc21 (stereo unspecified)	-0.35
COc1cccc(CNCc2ccc3c(c2)OCO3)c1OC	-0.2
COc1ccc(OC)c(C2SCCN2S(=O)(=O)c2cccc(C)c2)c1 (stereo unspecified)	-0.76
COc1ccc(-c2nnc(-c3ccc(C)cc3)o2)cc1OC	2.5
COc1ccc(OC)c(C2SCCN2S(=O)(=O)c2ccc(-c3ccccc3)cc2)c1 (stereo unspecified)	-0.18
COC(=O)c1ccc(C2Oc3c(OC)cccc3C3CC(c4ccccc4O)=NN32)cc1 (stereo unspecified)	1.4
COc1cc(C2C(C(=O)OCC3CCCO3)=C(C)NC3=C2C(=O)CCC3)ccc1OC(C)=O (stereo unspecified)	-0.23
CC(=O)c1cc2cc(Cl)cc(Cl)c2oc1=O	-0.41
COC(=O)c1sc(N2C(=O)c3oc4ccccc4c(=O)c3C2c2ccc(C)cc2)nc1C (stereo unspecified)	-0.77
S=C(NN=C1CCCCCC1)Nc1ccccc1	2.6
Cn1c2c(c(=O)n(C)c1=O)CN(CCCn1ccnc1)CN2	0.99
SMILES	Dicer inh
COc1cccc(-c2nc(=S)c3c(n2CCCN(C)C)CCCC3)c1	0.49
COc1ccc(-c2cc(C(F)(F)F)n3nc(N)nc3n2)cc1	1.9
COc1ccc(Nc2c(Cl)cc(OC)cc2Cl)cc1	3.4
COc1ccc(OC)c(SCc2nnc(-c3ccc([N+](=O)[O-])c(C)c3)o2)c1	-0.81
C=CCOC(=O)C1=C(C)NC2=C(C(=O)CCC2)C1c1ccc(C)cc1 (stereo unspecified)	-0.45
CSc1nc(C=Nc2ccccc2)c(O)n1Cc1ccccc1Cl	5.1*
CC(C)Oc1ccc(C2CC(=O)N(c3ccc(C(=O)O)cc3)C2=O)cc1 (stereo unspecified)	4.8*
Cc1cc(C)c(S(=O)(=O)Nc2ccc(Br)c3cccnc23)c(C)c1	2.7
Cc1ccc2ncc(NC(=O)c3ccc(F)cc3)c(=O)n2c1	-0.07
Cc1onc(-c2ccccc2)c1C(=O)OCC(=O)c1ccccc1	2
Fc1ccc(C2Sc3ccccc3N=C3c4ccccc4OCC32)cc1 (stereo unspecified)	-1.4
C#CCSc1n[nH]c(=O)n1-c1ccc(OCc2ccccc2)cc1	-0.73
CC(C)(C)C(=O)Cn1nnc(N2CCCC2)n1	6.3
O=C(NC1=NCCS1)c1cc2ccccc2o1	3.6*
CC(C)NC(=O)c1cnn2c1NC(c1ccc(Br)cc1)CC2C(F)(F)F (stereo unspecified)	5.8*
Fc1ccc(-c2cc3ncc4c(n3n2)-c2ccccc2OC4)cc1	-0.37
Cc1cc(Br)ccc1OCCCN1CCN(C)CC1	2.2
O=c1cc(-c2ccc(Cl)cc2)[nH]n1-c1nc2ccccc2[nH]1	-0.31
Cc1cccc(OCc2nc(-c3cccc(C)c3)no2)c1	-1.9
CC(C)(C)c1ccc(-c2nc3ccccc3c(=O)o2)cc1	1.4
CC1(C)CC(=O)C=C(SCCS(=O)(=O)c2ccc(Cl)cc2)S1	1.1
COc1ccccc1N1CCN(S(=O)(=O)c2ccccc2)CC1	0.58
O=[N+]([O-])c1cccc(-c2[nH]ncc2Br)c1	2
Cc1ccc2nc(-c3ccccc3F)oc(=O)c2c1	0.12
COc1ccccc1N1CCN(C(=O)c2cc(C)on2)CC1	-0.05
SMILES	Dicer inh
Cc1ccc(C)n1-c1sc2c(c1C(=O)NNC(=O)C(C)(C)C)CCCC2	-0.68
O=C(NC(=S)NNc1ncc(C(F)(F)F)cc1Cl)c1cccs1	-0.17
COc1ccc(Cl)cc1NC(=O)c1cnn2c1NC(c1ccco1)CC2C(F)(F)F (stereo unspecified)	3*
CCOc1ccc2ccccc2c1/C=C1\N=C(SCC)SC1=O	0.11
NC(=O)c1ccc(-c2ccnc(-c3ccc(Br)s3)n2)cc1	2.6
CCCC(=O)c1c[nH]c2ccccc12	-0.25
